# Assay results published in ChEMBL document CHEMBL3988442, “University of Dundee, Small-Polar-MMV Screening Library” (2021).
# The campaign covered roughly 48,000 compounds. About 13,000 (27%) showed an effect of 50% or more. The list shows a part of the results.
# Tested on: Wolbachia pipientis
# Test: Anti-Wolbachia Cell-Based Screen
# Type: functional
# Set-up: scale not given: in the data most compounds retested in dose-response had high values
# Settings: 5 µM
row,SMILES,Percent Effect
1,O=C(O)C(F)(F)F.O=C1CO[C@@H]2CN(Cc3cccs3)C[C@H]2N1CC1CC1,3.643%
2,Cc1nnc([C@H]2C[C@H]3OCC[C@H]3N(S(=O)(=O)CC(C)C)C2)o1,-13.43%
3,COc1ccc(C(C)N2CCN(Cc3nccn3C)CC2)cc1Cl (stereo unspecified),-0.7599%
4,O=C(c1cnc(-c2cnccn2)s1)N1CCCC(n2cccn2)C1 (stereo unspecified),90.03%
5,CCc1ccc(OCC(O)CN2CCN(CC)CC2)cc1 (stereo unspecified),71.19%
6,CCCn1nnc(NCc2ccccc2OCc2ccc(Cl)cc2)n1,104.8%
7,Cn1nccc1C1CCN(Cc2cnn(-c3ccccc3)n2)CC1,-1.945%
8,O=C(c1ccc(C2CCCO2)s1)N1CCN(c2ccccc2F)CC1 (stereo unspecified),2.107%
9,CC(CN1CCOCC1)OC(=O)c1cccc2cn[nH]c12 (stereo unspecified),-3.971%
10,Cn1cc(CCNC(=O)C2(c3cccc(Cl)c3)CC2)cn1,11.84%
11,O=C(NC1(c2nnn(CCO)n2)CCCC1)c1ccccc1,-5.354%
12,CCC(=O)N1CCCN(c2cncc(-n3nc(C)cc3C)n2)CC1,-2.482%
13,CCCS(=O)(=O)N1C[C@@H](c2ccccc2)[C@@]2(CCNC2=O)C1,108.5%
14,COc1cc(C)nc(N2CCN(C(=O)c3ccc[nH]3)CC2)n1,4.964%
15,CC(C)NC(=O)N1CCOC2(CCCN(c3ncccc3F)C2)C1.O=C(O)C(F)(F)F (stereo unspecified),108.5%
16,O=C(NCc1ccc2c(c1)OCO2)[C@H]1C=CCN1c1ncccn1,120.2%
17,Oc1nc(N2CCOCC2)nc2c1CCN(Cc1cccnc1)CC2,-6.583%
18,CC(C)c1cc(NC(=O)CN2CCc3ccccc3C2)on1,0.7279%
19,CCC[C@H]1CN(S(=O)(=O)c2c(C)noc2C)C[C@@H]1N,-20.84%
20,CCN(CC)c1ncc(Cl)c(C(=O)NC2CCc3nccn3C2)n1 (stereo unspecified),-2.888%
21,COc1cc(CN(C)C(=O)NCC(=O)NC(C)C)ccc1SC,-30.2%
22,CCOCCNC(=O)Nc1ccc(OCc2noc(C3CC3)n2)cc1,-0.9885%
23,CC(NC1(CNS(C)(=O)=O)CCCC1)c1ccccc1 (stereo unspecified),-3.236%
24,O=C(Cc1cccnc1)N1CCCC2(CCN(C3CCOCC3)C2)C1.O=C(O)C(F)(F)F.O=C(O)C(F)(F)F (stereo unspecified),3.784%
25,CN(C)C(=O)Cc1ccccc1NCc1cc(C#N)ccc1F,6.834%
26,CCOc1ccc(C(=O)N2CCCC(n3ccnc3C)C2)cc1OC (stereo unspecified),91.57%
